Laboratory results published in PubChem BioAssay.

These compounds were tested against PEG-3 (UniProt Q6IN02) (assay: inhibition of PEG-3 promoter-driven reporter – cell-based, HeLa, luciferase, CREF/GAPDH counter-screen panel, dose response (AID 624167)). Settings: CREF/GAPDH counter-screens; HeLa PEG-Prom luciferase reporter, overnight, run 2, dose range 1, at 100 µM (top of the series) unless noted.
PEG-3, sequence (Q6IN02 whole entry, looked up): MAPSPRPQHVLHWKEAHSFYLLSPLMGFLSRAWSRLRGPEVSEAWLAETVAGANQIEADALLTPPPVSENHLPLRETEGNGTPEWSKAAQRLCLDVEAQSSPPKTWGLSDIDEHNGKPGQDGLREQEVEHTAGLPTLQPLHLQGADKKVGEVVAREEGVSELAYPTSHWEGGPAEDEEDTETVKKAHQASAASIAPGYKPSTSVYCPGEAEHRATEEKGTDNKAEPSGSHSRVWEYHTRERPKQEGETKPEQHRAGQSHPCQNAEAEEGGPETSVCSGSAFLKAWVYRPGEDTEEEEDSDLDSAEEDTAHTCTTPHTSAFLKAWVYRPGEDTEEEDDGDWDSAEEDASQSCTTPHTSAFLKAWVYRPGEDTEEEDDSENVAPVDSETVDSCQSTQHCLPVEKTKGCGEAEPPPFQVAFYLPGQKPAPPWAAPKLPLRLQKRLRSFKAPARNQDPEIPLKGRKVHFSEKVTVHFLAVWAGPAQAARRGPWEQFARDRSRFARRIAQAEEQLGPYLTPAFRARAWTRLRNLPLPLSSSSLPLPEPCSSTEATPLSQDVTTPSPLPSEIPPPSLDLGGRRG
Compound `O=C(Nc1ccc([N+](=O)[O-])cc1)C(=O)Nc1cccc(C(=O)O)c1` has an inhibition of 95%. `C=CCn1c(COc2ccccc2)nnc1SC(C)C(=O)N/N=C/c1cc(Cl)ccc1O` (stereo unspecified) was tested, and the inhibition was 86%. With `CCC(=O)NC(c1ccc(C)cc1)c1ccc2cccnc2c1O` (stereo unspecified) the inhibition was 50.5%. Work on `COc1ccc(C(O)(CC(C)C)C(CN2CCOCC2)c2ccccc2)cc1` (stereo unspecified) yielded an inhibition of 100%. With `C/C(=N\NC(=O)c1c(C)nc2ccccn12)c1ccc(O)cc1O` the inhibition was 48.1%. Compound `COc1cc(/C=C/C(=O)N2CCC=CC2=O)cc(OC)c1OC` has an inhibition of 96.1%. Work on `O=C(/C=C/Nc1ccccc1Br)c1ccccn1` yielded an inhibition of 99.5%. `COc1cc(/C=C/c2ccc3cccc(O)c3n2)c(Br)cc1O` was tested, and the inhibition was 96.1%. `Cc1cc(C=C2C(=O)c3ccccc3C2=O)c(C)n1-c1ccccc1` gave an inhibition of 80.6%. For `CCN(CC)c1ccc2nc3ccc(N)cc3[n+](-c3ccccc3)c2c1`, the inhibition was 102%. In the case of `CC(C)(c1ccccc1)c1ccc(OCC(O)CNC2CCN(Cc3ccccc3)CC2)cc1` (stereo unspecified), the inhibition is reported as 98.9%. `O=C(N/N=C\c1c(O)ccc2ccccc12)c1cncc(Br)c1` showed an inhibition of 79.4%. `COc1ccc(C(NC(C)=O)c2ccc3cccnc3c2O)c(OC)c1` (stereo unspecified) gave an inhibition of 59.9%. For `O=C(/C=C/c1ccccc1)NC(NC(=S)Nc1cccc(Cl)c1)C(Cl)(Cl)Cl` (stereo unspecified), the inhibition was 99.4%. `C=C(C)Cn1c(SCC(=O)N/N=C/c2c(O)ccc3ccccc23)nc2ccccc2c1=O` gave an inhibition of 7.84%. Work on `COc1ccccc1C(=O)Nc1nc2ccccc2s1` yielded an inhibition of 98%. Work on `Cc1cc(C)c2nc(NNC(=O)c3ccc(S(=O)(=O)N4CC(C)CC(C)C4)cc3)sc2c1` (stereo unspecified) yielded an inhibition of 101%. Compound `O=C(CCSc1nc2ccccc2s1)N/N=C/c1c(O)ccc2ccccc12` has an inhibition of 82.3%. `Cc1cc(C(=O)COC(=O)C2=COCCO2)c(C)n1-c1ccccc1` was tested, and the inhibition was 101%. In the case of `O=C1/C(=C\c2cccc(O)c2O)SC(=S)N1Cc1ccccc1`, the inhibition is reported as 101%. With `Cc1cc(NC(c2ccc(Cl)cc2)c2ccc3cccnc3c2O)no1` (stereo unspecified) the inhibition was 87.1%. Compound `COc1ccc(C(=O)O/N=C(\N)c2ccccn2)cc1` has an inhibition of 101%. In the case of `O=C1c2ccccc2S(=O)(=O)N1Cc1nc2ccccc2s1`, the inhibition is reported as 83.4%. `CCN1C(=O)C(=Cc2cccc(OC)c2Oc2ccc([N+](=O)[O-])cc2[N+](=O)[O-])SC1=S` was tested, and the inhibition was 46.1%. Compound `COc1cccc2sc(N(CCCN(C)C)C(=O)C(c3ccccc3)c3ccccc3)nc12` has an inhibition of 95.1%. Compound `CC(C)c1ccc(-c2nc3ccccc3s2)cc1` has an inhibition of 99.1%. With `CNC[C@H](CC1CCCCC1)NC[C@H](NCCC1CCCC1)[C@H](C)O` the inhibition was 99.9%. For `CCN1CCN(C(c2ccc(C(F)(F)F)cc2)c2ccc3cccnc3c2O)CC1` (stereo unspecified), the inhibition was 99.4%. In the case of `CCCC(=O)NC(c1ccc(N(C)C)cc1)c1ccc2cccnc2c1O` (stereo unspecified), the inhibition is reported as 78.2% [run 2, dose range 1, at 50 µM]. With `O=C(N/N=C\c1c(O)ccc2ccccc12)c1ccc(Cn2cccn2)o1` the inhibition was 75.1%. `Nc1nonc1-n1nnc(C(=O)N/N=C/c2cc(Br)ccc2O)c1CNc1ccccc1` was tested, and the inhibition was 81.9%.
